For 7 molecules, growth results are on record in PubChem BioAssay (NCI).

Holding throughout (assay): NCI-60 one-dose screen, 48 h (100 = growth as untreated, 0 = no growth, -100 = all killed)
Common to all, as to conditions: 10 µM unless noted

Assay [1] has as its system SK-MEL-2 melanoma.
For assay [2], the system named is EKVX NSCLC.
The test system of assay [3] is SN12C renal.
For assay [4], the system named is UO-31 renal.
Assay [5] relates to TK-10 renal.
The subject of assay [6] is ACHN renal.
The test system of assay [7] is CAKI-1 renal.
In assay [8] the test system is A498 renal.
In assay [9] the test system is CCRF-CEM leukemia.
For assay [10], the system named is MOLT-4 leukemia.
Assay [11] relates to SR leukemia.
The test system of assay [12] is RPMI-8226 leukemia.
Assay [13] concerns OVCAR-8 ovarian.
Assay [14] concerns OVCAR-5 ovarian.
In assay [15] the test system is OVCAR-4 ovarian.
Assay [16] relates to SK-OV-3 ovarian.
Assay [17] has as its system IGROV1 ovarian.
Assay [18] has as its system OVCAR-3 ovarian.
Assay [19] relates to HS 578T breast.
Assay [20] relates to NCI/ADR-RES ovarian.

About 83,000 compounds went through this panel and 20% of them were active in at least one assay; those are over-represented in the sample as a whole.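 Interpretation: 100, growth as untreated; towards 0, rising growth inhibition; 0, no net growth; 0 to -100, cell death. Compounds scoring below 10 were considered active.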 Values without a mark were called inactive. Calls of active or inactive are those of the source.

Regarding `CCCC(CC)(C(=O)Nc1ccc2nc(C)cc(N)c2c1)C(=O)Nc1ccc2nc(C)cc(N)c2c1`, the growth in assay [1] is 108%; in [2], 101%; in assay [3], 105%; in assay [4], 90.1%; in assay [5], 96.5%; in assay [6], 105%. The growth in assay [7] was 91.9%; in assay [8] it was 104%; in assay [9], 99.9%; in [10], 98.8%; in assay [11], 96.1%; in assay [12], 100%. Also, the growth in [13] was 103%; in [14], 85.1%; in [15], 83.8%; in assay [16] it was 93.1%; in assay [17], 111%; in [18] it was 108%. Moreover, the growth is 106% in assay [19] and 109% in assay [20].

As for `CSC(SC)=C(C#N)c1nc2ccccc2s1`, the growth in [1] is 40%; in assay [2], 74.2%; in assay [3] it was 34.9%; in assay [4] it was 51.8%; in [5], 112%; in [6] it was 62.4%. Besides, the growth is 55.8% in assay [7]; 49.9% in assay [8]; 24.7% in assay [9]; 63.6% in [10]; 81.2% in [11]; 25% in assay [12]. In addition, the growth is 70.2% in [13]; 72.5% in assay [14]; 68.1% in [15]; 19.6% in assay [16]; 49.3% in assay [17]; 70% in [18]. Further, the results for the growth in assay [19] and in assay [20] were 77.1% and 76.7%, respectively.

On to `CN1CCN(Cc2ccc(NC(=O)c3cncc(C#Cc4cnc(N)c5ncccc45)c3)cc2C(F)(F)F)CC1`, for which the growth in assay [1] was -77.3% (active); in assay [2], 33.3%; in assay [3] it was -33.2% (active); in assay [4], -92.3% (active); in assay [5], -63.8% (active); in assay [6], -75.6% (active). Also, the growth was -23.9% (active) in [7]; -27% (active) in assay [8]; 19.3% in assay [9]; 14.5% in assay [10]; 12.4% in [11]; 19.5% in assay [12]. For the same molecule, the growth was -29% (active) in [13]; -26.5% (active) in assay [14]; -21.9% (active) in [15]; 2.59% (active) in [16]; -50.8% (active) in assay [17]; 15.3% in assay [18]. The growth in [19] was -30.3% (active); in [20], -55.3% (active).

With `COc1ccc(CCN(CC(=O)N(CC(N)=O)C2CCC[C@@H]2OCc2ccccc2)C(=O)CN(C(=O)CN(CCc2ccc(Cl)cc2)C(=O)CN(C(=O)CN(C)Cc2ccccc2F)[C@H](C)C2CCCCC2)[C@H](C)C2CCCCC2)cc1OC` (stereo not given in full), the growth in assay [1] is 1.88% (active); in [2] it was 30.8%; in assay [3] it was 35.3%; in assay [4], 37.3%; in assay [5], 15.6%; in [6] it was 28.8%. The growth is 94.7% in assay [7]; 32% in assay [8]; 7.58% (active) in [9]; -37% (active) in assay [10]; -37.1% (active) in [11]; -0.194% (active) in assay [12]. Besides, the growth is 32.2% in [13]; 49.2% in assay [14]; 48.9% in assay [15]; 38.4% in assay [16]; 43.4% in assay [17]; 32.5% in [18]. The growth in [19] was 64.3%; in assay [20] it was 79.2%.

Turning to `O=C1/C=C/[C@@H](O)[C@@H]2C[C@@H](O)C[C@H]2/C=C/CCC[C@H](CCO)O1`, the growth in assay [1] was -20.3% (active); in assay [2], 9.95% (active); in assay [3] it was 10.5%; in assay [4], 18.1%; in assay [5], -30.4% (active); in assay [6], 5.87% (active). Further, the growth in [7] is 1.05% (active); in [8] it was -33.3% (active); in assay [9] it was 18.8%; in assay [10], 15.1%; in assay [11] it was 9.21% (active); in assay [12], 14.7%. The growth in assay [13] was 11%; in [14], 16.1%; in assay [15] it was 27.8%; in assay [16] it was 30.8%; in [17] it was 17.9%; in [18], -46.9% (active). In addition, the growth in assay [19] was 29.4%; in assay [20], 5.98% (active).

As to `COc1ccc(N2CCC(=S)NC2=S)cc1`, the growth in assay [1] is 115%; in assay [2], 104%; in assay [3], 98%; in assay [4] it was 84.3%; in [5], 96%; in [6], 104%. The growth in assay [7] is 85%; in [8], 108%; in assay [9], 102%; in assay [10] it was 98.9%; in assay [11], 112%; in [12] it was 103%. Further, the growth in assay [13] is 99.1%; in assay [14] it was 104%; in assay [15] it was 90.1%; in [16] it was 116%; in assay [17], 105%; in assay [18] it was 103%. Further, the growth in assay [19] was 105%; in [20] it was 103%.

For the molecule `O=C1Nc2ccccc2C1(c1c[nH]c2ccccc12)c1c[nH]c2ccccc12`, the growth in assay [1] is 87.7%; in assay [2] it was 23.3%; in assay [3], 1.17% (active); in [4], 33.6%; in assay [5] it was -10.1% (active); in assay [6], 1.55% (active). Further, the growth in [7] is 44%; in assay [8], 49.3%; in assay [9] it was 65%; in [10], 46.7%; in assay [11], 77.1%; in assay [12], 77.5%. In addition, the growth in assay [13] was -9.32% (active); in assay [14], 65.4%; in [15] it was -25.2% (active); in [16], 72.8%; in assay [17], 8.3% (active); in assay [18] it was -47.2% (active). Besides, the growth is -17.9% (active) in assay [19] and 27.1% in assay [20].
